The structures appear in SMILES notation. Inconclusive results are not listed. The source made the active and inactive calls. How the source made its calls, unless noted: active means hit-call score of the fitted dose curve at least 0.9, where 1 is the maximum; inactive means score below 0.9.

Consider four molecules from PubChem BioAssay (EPA / NIEHS).

Assay [1] has as its target Retinoic acid receptor RXR-alpha (Homo sapiens) (UniProt P19793). As to the kind of experiment: ATG_RXRa_TRANS: Attagene TRANS-FACTORIAL HepG2 Assay for human Retinoid X Receptor alpha (RXRa) (AID 2283012; active means hit-call score of the fitted dose curve at least 0.9, where 1 is the maximum). The essentials:
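Transient transfection of human HepG2 with multiple GAL4-UAS reporter constructs; 24 h compound exposure; total RNA isolated, reverse-transcribed, PCR-amplified, 6-FAM labelled, HpaI-cut, resolved by capillary electrophoresis. Positive-direction fit versus DMSO.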

The target of assay [2] is human Retinoid X Receptor beta (RXRb), RXRB (gene 6257) (UniProt P28702). As to the kind of experiment: ATG_RXRb_TRANS: Attagene TRANS-FACTORIAL HepG2 Assay for human Retinoid X Receptor beta (RXRb) (AID 2283013; active means hit-call score of the fitted dose curve at least 0.9, where 1 is the maximum). The essentials: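 Transfect HepG2 with GAL4-UAS multi-reporter constructs (chimeric NR-Gal4, TRANS format); dose compound 24 h; isolate RNA, RT-PCR, FAM primer extension, HpaI digest; quantify by capillary electrophoresis; positive direction vs DMSO.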

Assay [3] concerns the target human Thyroid Receptor alpha (THRa1), THRA (gene 7067) (UniProt P10827). As to the kind of experiment: ATG_THRa1_TRANS: Attagene TRANS-FACTORIAL HepG2 Assay for human Thyroid Receptor alpha (THRa1) (AID 2283014; active means hit-call score of the fitted dose curve at least 0.9, where 1 is the maximum). The essentials:
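Measured here is mRNA from a GAL4-UAS reporter in transfected HepG2 cells carrying a Gal4-fused receptor, 24 h post-dose. DMSO served as negative control and baseline.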

Read-out in assay [4]: Interleukin-1 alpha (IL1a), IL1A (gene 3552)
As to the kind of experiment: BSK_BE3C_IL1a: BioMAP Diversity Plus: BE3C Assay for Interleukin-1 alpha (IL1a) Biomarker Activity (AID 2283016). The conditions noted are these: primary human bronchial epithelial cells; actives raise or lower the signal. The essentials: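 BE3C primary human bronchial epithelium; cpd 24 h; IL-1a by ELISA; bidirectional fit vs DMSO; parallel SRB (0.1% SRB, 10% TCA fix, 560 nm) for cytotoxicity.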

Read-out in assay [5]: Monocyte Chemoattractant Protein-1 (MCP1), CCL2 (gene 6347)
As to the kind of experiment: BSK_3C_MCP1: BioMAP Diversity Plus: 3C Assay for Monocyte Chemoattractant Protein-1 (MCP1) Biomarker Activity (AID 2283017). The conditions noted are these: primary human endothelial cells (HUVEC); actives raise or lower the signal. The essentials: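 Using human vascular primary endothelium, researchers measured MCP-1 by ELISA 24 h after treatment, with DMSO serving as negative control for bidirectional fitting.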

Read-out in assay [6]: Monocyte Chemoattractant Protein-1 (MCP1), CCL2 (gene 6347)
Kind of assay: BSK_4H_MCP1: BioMAP Diversity Plus: 4H Assay for Monocyte Chemoattractant Protein-1 (MCP1) Biomarker Activity (AID 2283018). The conditions noted are these: primary human endothelial cells (HUVEC); actives raise or lower the signal. The essentials:
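ELISA read-out of MCP-1 from human vascular endothelial primary cells taken at 24 hours after compound exposure. Activity was fitted in both directions relative to DMSO, which served as negative control.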

Read-out in assay [7]: Human Leukocyte Antigen - DR isotype (HLADR), HLA-DRA (gene 3122)
As to the kind of experiment: BSK_3C_HLADR: BioMAP Diversity Plus: 3C Assay for Human Leukocyte Antigen - DR isotype (HLADR) Biomarker Activity (AID 2283019).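 Further: ELISA of cell-surface HLA-DR on HUVEC 24 h after dosing.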 Conditions: primary human endothelial cells (HUVEC); actives raise or lower the signal. The essentials:
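Compound added to primary HUVEC cultures, 24 h incubation, then HLA-DR determined by ELISA; endpoint derived by bidirectional fitting relative to DMSO negative control.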

Read-out in assay [8]: Interleukin-8 (IL8), CXCL8 (gene 3576)
As to the kind of experiment: BSK_3C_IL8: BioMAP Diversity Plus: 3C Assay for Interleukin-8 (IL8) Biomarker Activity (AID 2283020). Conditions: primary human endothelial cells (HUVEC); actives raise or lower the signal. In a few lines: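 ELISA read-out of IL-8 from human umbilical vein endothelium, measured 24 h after chemical dosing. Activity is expressed relative to DMSO negative control, with both increases and decreases fitted.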

Read-out in assay [9]: Monokine induced gamma interferon (MIG), CXCL9 (gene 4283)
As to the kind of experiment: BSK_3C_MIG: BioMAP Diversity Plus: 3C Assay for Monokine induced gamma interferon (MIG) Biomarker Activity (AID 2283021). The conditions noted are these: primary human endothelial cells (HUVEC); actives raise or lower the signal. In a few lines:
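Read-out is ELISA detection of MIG on human umbilical vein endothelial cells, taken 24 h after dosing. Gain or loss of signal was scored relative to DMSO controls using bidirectional curve fitting.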

The target in assay [10] is human Vitamin D Receptor (VDR), VDR (gene 7421) (UniProt P11473). Kind of assay: ATG_VDR_TRANS: Attagene TRANS-FACTORIAL HepG2 Assay for human Vitamin D Receptor (VDR) (AID 2283022; active means hit-call score of the fitted dose curve at least 0.9, where 1 is the maximum). In a few lines: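 Multiplexed TRANS reporter in HepG2; 24 h treatment; reporter mRNA by RT-PCR plus capillary electrophoresis; upregulation scored relative to DMSO.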
Assay [11] can be described thus: BSK_3C_SRB: Viability Assessment in the BioMAP Diversity Plus: 3C Assay (AID 2283023).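 Further: fitted both ways against DMSO so a hit may be signal rise or drop.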 Conditions: primary human endothelial cells (HUVEC). In a few lines:
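Overt cytotoxicity is gauged in parallel confluent HUVEC cultures by SRB total-protein staining at the time of biomarker measurement, 24 h after dosing. Gain or loss of signal is fitted versus DMSO.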

Read-out in assay [12]: Matrix Metallopeptidase 1 (MMP1), MMP1 (gene 4312)
Kind of assay: BSK_BE3C_MMP1: BioMAP Diversity Plus: BE3C Assay for Matrix Metallopeptidase 1 (MMP1) Biomarker Activity (AID 2283024). The conditions noted are these: primary human bronchial epithelial cells; actives raise or lower the signal. The essentials: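 Human bronchial epithelial cells (BE3C system) exposed to compound for 24 h; MMP1 then quantified by ELISA. Activity was fitted in both directions relative to DMSO.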

Assay [13] in a line: BSK_3C_Vis: BioMAP Diversity Plus: 3C Assay for Morphology Visualization (AID 2283025).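 Further: fitted both ways so gain or loss versus DMSO counts.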 The conditions noted are these: primary human endothelial cells (HUVEC). In a few lines: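 Chemicals were added to primary human umbilical vein endothelium, cells were incubated 24 h, and morphology was then visualized by light microscopy. Gain or loss of signal was fitted bidirectionally relative to DMSO.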

Read-out in assay [14]: Pselectin, SELP (gene 6403)
As to the kind of experiment: BSK_4H_Pselectin: BioMAP Diversity Plus: 4H Assay for Pselectin Biomarker Activity (AID 2283026). Conditions: primary human endothelial cells (HUVEC); actives raise or lower the signal. The essentials:
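ELISA read-out of P-selectin on human umbilical vein endothelium after 24 h of dosing. Values derive from bidirectional fitting relative to DMSO. Parallel SRB protein staining flagged overt cytotoxicity.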

Assay [15] is described as follows: BSK_4H_SRB: Viability Assessment in the BioMAP Diversity Plus: 4H Assay (AID 2283027).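 Further: cells exposed to compound for 24 h before staining.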 Conditions: primary human endothelial cells (HUVEC). The essentials:
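Human umbilical vein endothelial cells were dosed with chemical and, after 24 h, fixed with 10% TCA, stained with 0.1% sulforhodamine B, and read at 560 nm to give total protein as a cytotoxicity measure. Bidirectional fitting relative to DMSO control.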

A short description of assay [16]: BSK_BE3C_SRB: Viability Assessment in the BioMAP Diversity Plus: BE3C Assay (AID 2283028).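 On AC50: fitted both ways so AC50 may mark signal gain or loss versus DMSO.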 Conditions: primary human bronchial epithelial cells. The essentials:
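SRB total-protein staining (0.1%, after TCA fixation) of chemically dosed human bronchial epithelial primary cells at 24 h; DMSO serves as the negative control for bidirectional curve fitting.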

Read-out in assay [17]: Thrombomodulin, THBD (gene 7056)
Kind of assay: BSK_3C_Thrombomodulin: BioMAP Diversity Plus: 3C Assay for Thrombomodulin Biomarker Activity (AID 2283029). Conditions: primary human endothelial cells (HUVEC); actives raise or lower the signal. The essentials:
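Read-out is ELISA of thrombomodulin on human umbilical vein endothelium 24 h after chemical dosing. Gain or loss of signal is scored relative to DMSO. Overt cytotoxicity is checked in parallel cultures by sulforhodamine B staining.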

Read-out in assay [18]: Urokinase-type plasminogen activator receptor (uPAR), PLAUR (gene 5329)
As to the kind of experiment: BSK_4H_uPAR: BioMAP Diversity Plus: 4H Assay for Urokinase-type plasminogen activator receptor (uPAR) Biomarker Activity (AID 2283030). The conditions noted are these: primary human endothelial cells (HUVEC); actives raise or lower the signal. The essentials: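 Endpoint derived via bidirectional curve fitting against DMSO baseline; readout was ELISA detection of uPAR on umbilical vein endothelial cells at 24 h post-treatment, with SRB-stained parallel cultures assessing cytotoxicity.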

Read-out in assay [19]: E-selectin (Homo sapiens) (UniProt P16581)
As to the kind of experiment: BSK_3C_Eselectin: BioMAP Diversity Plus: 3C Assay for Eselectin Biomarker Activity (AID 2283015).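 Further: cell surface E-selectin protein quantified by ELISA 24 h after dosing.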 Conditions: primary human endothelial cells (HUVEC); actives raise or lower the signal. The essentials: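 Endpoint derived by bidirectional fitting against DMSO vehicle; signal is ELISA-detected E-selectin from primary HUVEC at 24 h post-dosing, with parallel SRB staining (0.1% SRB, 560 nm) flagging cytotoxicity.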

Retinoic acid receptor RXR-alpha (Homo sapiens), sequence (P19793 whole entry, looked up, the tested form may be a part): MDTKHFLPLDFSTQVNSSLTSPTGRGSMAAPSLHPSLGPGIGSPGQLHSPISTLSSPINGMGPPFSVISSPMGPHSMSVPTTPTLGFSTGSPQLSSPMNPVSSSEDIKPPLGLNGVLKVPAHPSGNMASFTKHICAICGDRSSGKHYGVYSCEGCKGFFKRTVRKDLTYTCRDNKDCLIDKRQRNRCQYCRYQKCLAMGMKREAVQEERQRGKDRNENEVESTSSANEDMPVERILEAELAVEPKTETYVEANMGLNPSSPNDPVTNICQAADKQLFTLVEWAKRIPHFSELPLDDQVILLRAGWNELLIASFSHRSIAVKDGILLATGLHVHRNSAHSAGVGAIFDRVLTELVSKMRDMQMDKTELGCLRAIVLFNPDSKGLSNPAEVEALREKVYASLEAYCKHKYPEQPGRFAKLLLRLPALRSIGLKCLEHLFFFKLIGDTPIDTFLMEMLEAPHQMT
human Retinoid X Receptor beta (RXRb), RXRB (gene 6257), sequence (P28702 whole entry, looked up, the tested form may be a part): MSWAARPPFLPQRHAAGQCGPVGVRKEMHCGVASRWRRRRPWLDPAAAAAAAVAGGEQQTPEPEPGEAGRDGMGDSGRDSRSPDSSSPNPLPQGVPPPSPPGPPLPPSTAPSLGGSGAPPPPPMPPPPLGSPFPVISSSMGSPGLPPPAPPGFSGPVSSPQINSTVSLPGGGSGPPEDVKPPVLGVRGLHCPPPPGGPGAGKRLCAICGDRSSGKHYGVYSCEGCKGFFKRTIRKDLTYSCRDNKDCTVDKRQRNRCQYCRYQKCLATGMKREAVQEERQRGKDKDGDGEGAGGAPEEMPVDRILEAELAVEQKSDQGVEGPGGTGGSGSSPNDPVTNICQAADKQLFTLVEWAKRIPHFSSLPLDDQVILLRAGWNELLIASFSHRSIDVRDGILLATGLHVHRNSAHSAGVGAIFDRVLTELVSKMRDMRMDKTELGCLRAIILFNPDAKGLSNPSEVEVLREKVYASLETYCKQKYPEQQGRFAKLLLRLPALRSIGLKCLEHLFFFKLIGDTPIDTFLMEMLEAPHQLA
human Vitamin D Receptor (VDR), VDR (gene 7421), sequence (P11473 whole entry, looked up): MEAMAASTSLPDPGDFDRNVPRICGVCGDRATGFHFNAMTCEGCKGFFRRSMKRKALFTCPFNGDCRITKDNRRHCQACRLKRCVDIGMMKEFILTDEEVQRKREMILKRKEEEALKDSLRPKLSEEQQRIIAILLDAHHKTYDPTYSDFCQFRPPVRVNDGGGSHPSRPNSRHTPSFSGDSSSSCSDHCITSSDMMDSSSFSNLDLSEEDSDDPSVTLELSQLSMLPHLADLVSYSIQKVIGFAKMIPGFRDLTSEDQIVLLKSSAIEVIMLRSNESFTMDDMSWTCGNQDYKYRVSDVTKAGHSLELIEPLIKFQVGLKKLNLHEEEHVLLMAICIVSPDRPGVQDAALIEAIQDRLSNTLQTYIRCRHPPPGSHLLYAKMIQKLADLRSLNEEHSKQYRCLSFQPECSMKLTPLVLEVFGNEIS
human Thyroid Receptor alpha (THRa1), THRA (gene 7067), sequence (P10827 whole entry, looked up, the tested form may be a part): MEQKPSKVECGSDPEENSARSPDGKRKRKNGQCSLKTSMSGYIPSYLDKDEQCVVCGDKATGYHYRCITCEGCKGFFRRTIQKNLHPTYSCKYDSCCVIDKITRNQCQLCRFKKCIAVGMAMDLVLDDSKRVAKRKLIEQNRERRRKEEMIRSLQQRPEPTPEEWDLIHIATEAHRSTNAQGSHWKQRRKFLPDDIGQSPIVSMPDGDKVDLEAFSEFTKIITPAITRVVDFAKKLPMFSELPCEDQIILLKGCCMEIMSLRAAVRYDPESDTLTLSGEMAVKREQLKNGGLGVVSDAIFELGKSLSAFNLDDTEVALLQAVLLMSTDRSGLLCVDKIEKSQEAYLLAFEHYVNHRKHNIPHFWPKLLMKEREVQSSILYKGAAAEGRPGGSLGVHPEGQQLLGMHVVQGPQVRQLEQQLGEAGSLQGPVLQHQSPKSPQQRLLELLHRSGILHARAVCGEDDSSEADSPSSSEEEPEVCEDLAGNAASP
E-selectin (Homo sapiens), sequence (P16581 whole entry, looked up): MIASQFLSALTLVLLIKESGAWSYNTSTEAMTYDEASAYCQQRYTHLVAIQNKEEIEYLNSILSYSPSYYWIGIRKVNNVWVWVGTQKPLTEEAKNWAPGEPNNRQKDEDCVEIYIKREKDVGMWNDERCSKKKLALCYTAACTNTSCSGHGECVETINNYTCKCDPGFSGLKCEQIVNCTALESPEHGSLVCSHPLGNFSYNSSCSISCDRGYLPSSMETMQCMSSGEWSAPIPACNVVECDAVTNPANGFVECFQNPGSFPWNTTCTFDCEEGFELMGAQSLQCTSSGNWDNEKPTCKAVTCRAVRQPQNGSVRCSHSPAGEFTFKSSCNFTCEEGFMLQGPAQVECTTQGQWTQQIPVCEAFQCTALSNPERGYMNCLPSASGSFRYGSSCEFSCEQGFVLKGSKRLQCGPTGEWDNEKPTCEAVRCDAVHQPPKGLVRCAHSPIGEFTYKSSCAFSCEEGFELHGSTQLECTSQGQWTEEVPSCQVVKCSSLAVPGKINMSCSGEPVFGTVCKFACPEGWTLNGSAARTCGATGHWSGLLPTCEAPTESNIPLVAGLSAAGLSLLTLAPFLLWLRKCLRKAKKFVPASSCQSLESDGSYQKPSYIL

Take `CCCCCCCCCCCCCCCCOS(=O)(=O)O`: the molecule was called inactive in assay [1], in [3], in assay [5], in assay [6], in assay [7] and in assay [8]. The outcome in assay [9], in assay [10], in assay [11], in assay [12], in assay [13] and in assay [14] was inactive. Moreover, the outcome in assay [15], in assay [17] and in assay [18] was inactive. Besides, the values for the AC50 in assay [2], in assay [4] and in assay [16] were 14.6 µM (active), 14.7 µM (active) and 16.6 µM (active), respectively.

As to `OC[C@H]1O[C@@H]2O[C@H]3[C@H](O)[C@@H](O)[C@@H](O[C@H]4[C@H](O)[C@@H](O)[C@@H](O[C@H]5[C@H](O)[C@@H](O)[C@@H](O[C@H]6[C@H](O)[C@@H](O)[C@@H](O[C@H]7[C@H](O)[C@@H](O)[C@@H](O[C@H]1[C@H](O)[C@H]2O)O[C@@H]7CO)O[C@@H]6CO)O[C@@H]5CO)O[C@@H]4CO)O[C@@H]3CO`, the molecule was classed as inactive in assay [2], in [19], in assay [4], in [6], in [7] and in assay [8]. In addition, the result in assay [9], in assay [10], in assay [11], in assay [12], in [13] and in assay [14] was inactive. Besides, the result in assay [15], in assay [16], in [17] and in [18] was inactive.

Consider `O=C(O)c1cccc(C[C@@H]2COc3ccc(OCc4nc5cc(F)ccc5s4)cc3[C@@H]2O)c1`, for which the molecule was called inactive in [1], in assay [2], in assay [4], in assay [5], in [6] and in [7]. Moreover, the result in assay [8], in assay [9], in assay [11], in assay [12], in [13] and in assay [14] was inactive. Further, the result in assay [15], in [16], in assay [17] and in assay [18] was inactive.

Turning to `OC[C@H]1O[C@@](CO)(O[C@H]2O[C@H](CO)[C@@H](O)[C@H](O)[C@H]2O)[C@@H](O)[C@@H]1O`, the call in assay [1], in [2], in assay [4], in assay [6], in [7] and in assay [8] was inactive. Moreover, the outcome in assay [9], in assay [11], in assay [12], in assay [13], in assay [14] and in assay [15] was inactive. Besides, the outcome in assay [16], in assay [17] and in [18] was inactive.
